Measured values published in PubChem BioAssay AID1454 (National Center for Advancing Translational Sciences (NCATS), 2008).
Out of some 130,000 compounds screened, about 550 (0.42%) were called active. Another 4% or so got no clear call; they are omitted. This is one part of a sample in which actives are shown more often than they occur. Values without a mark were called inactive. Calls come from the whole dose curve; as a rule, active = well fitted inhibition curve with a large enough effect; inconclusive = small, poorly fitted or top-dose-only effect, or effect the other way; inactive = flat fitted curve, though single readings scatter.

Test: qHTS Assay for Inhibitors of the ERK Signaling Pathway using a Homogeneous Screening Assay; Stimulation with EGF; note: nearly all actives have a fitted effect of over 55% in size;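 for activity change, negative = inhibition: plate controls were stimulated vehicle wells for no effect and unstimulated vehicle basal for full effect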
Conditions: HEK293-V1b, EGF-stimulated phospho-ERK AlphaScreen; series mostly up to 11.5 µM; activity change, negative = inhibition: at the top concentration
Excerpt: NIH Chemical Genomics Center [NCGC]
NIH Molecular Libraries Screening Centers Network [MLSCN]
Assay Submitter (PI): Dr. Wei Zheng, NCGC/NIH
The Ras/extracellular-signal-regulated kinase (ERK) mitogen activated protein (MAP) kinase signaling pathway (ERK1/2 cascade) plays a key role in transmitting signals from the cell surface to the nucleus (Nishida and Gotoh 1993; Chang and Karin, 2001). The cascade is initiated by the small G-protein Ras, which recruits Raf from the cytosol, where activation occurs. Alternatively, this pathway can be activated by elevating intracellular cAMP, or by activation of a receptor tyrosine kinase as epidermal growth factor receptor.
Activation of the ERK pathway is essential in increased cell division and cell survival. Sustained and constitutive activation of the ERK pathway, however, has been linked to uncontrolled cell proliferation, increased cell survival, and tumor progression. Thus, the ERK has been as an attractive target for cancer chemotherapy in the past few years (Sebolt-Leopold and Herrera, 2004). Given its physiological and pathological importance, assessment of ERK phosphorylation has been broadly performed in both basic research and drug discovery. Most assays for the measurement of ERK phosphorylation use the antibody-based detection methods, such as western blot and ELISA. These assays require multiple reagent additions with cell wash steps and are not suitable for high throughout screening.
The current cell-based ERK phosphorylation assay was performed using AlphaScreen platform. AlphaScreen is a two bead-based proximity-dependent chemical energy transfer luminescent assay platform. The assay reagents (ERK SureFire(TM) kit) were supplied from TGR BioSciences (Australia). In the presence of specific antibodies, phosphorylated ERK will bring "donor" and "acceptor" beads to a proximity range (<200 nm), and subsequently lead a chemical luminescent reaction upon exciting donor beads with 680 nm laser. To exclude the assay-related false positives, we used a biotinylated rabbit IgG to perform counter-screen. The biotinylated antibody mimics the phosphorylated ERK1/2 for bringing streptavidin coated beads and protein-A coated beads to a proximity range for the AlphaScreen detection.
NCGC Assay Protocol Summary:
HEK293 cells stably expressing type-1 vasopressin receptor (V1b) were maintained in DMEM medium (Invitrogen, Carlsbad, CA) at 37C under a humidified atmosphere containing 5% CO2 and 95% air. The medium contained 10% FBS, 2 mM L-glutamine, non-essential amino acid, pyruvate and 50 U/ml penicillin and 50 ug/ml streptomycin (Invitrogen). The aliquots of frozen cells were stored at -135C and used for the compound screening. All compounds were screened as titrations from 0.6 nM to 46 uM final concentration. Epidermal growth factor (EGF) was used to stimulate the ERK phosphorylation pathway. The ERK phosphorylation in cells was determined using an AlphaScreen assay kit provided by […]. Data were normalized to the controls for basal activity (DMSO only) and 100% activation (25 nM EGF). AC50 values were determined from concentration-response data modeled with the standard Hill equation.
(1) Seed 4 ul/well of resuspended frozen HEK293 cells containing 2000 cells in white 1536-well plates for overnight with 1% FBS at 37C under a humidified atmosphere containing 5% CO2 and 95% air.
(2) Add 23 nL compounds in DMSO solution. The final titration was 0.6 nM to 46 uM.
(3) Incubate at 37C for 30 min.
(4) Dispense 0.5uL EGF (25 nM in final)
(5) Incubate at 37C for 5 min.
(6) Dispense 0.5uL of 1:2 diluted 5x lysis buffer.
(7) Incubate at 37C for 10 min.
(8) Dispense 1.5uL of mixture of activation buffer and reaction buffer with AlphaScreen beads (streptavidin donor beads and protein-A acceptor beads, 10 ng/well for each).
(9) Incubate at room temperature for 5 hr.
(10) Detect the assay plate in an EnVision plate reader (PerkinElmer) using the AlphaScreen detection mode.
[…]
Potency is the fitted concentration of half-maximal effect.

Row | Compound | activity change, negative = inhibition | Potency
1 | CCCn1c(NC(=O)C23CC4CC(CC(O)(C4)C2)C3)nc2ccccc21 | 0.399% | 
2 | O=C(CCCNS(=O)(=O)c1cccc2nsnc12)NCCN1CCN(c2ccccc2F)CC1 | -6.43% | 
3 | CN(c1ccccc1)S(=O)(=O)c1ccc(Cl)c(C(=O)OCC(=O)N2CCOCC2)c1 | -4.38% | 
4 | COc1ccc(N2CCC(CNC(=S)Nc3c(C)cccc3C)C2)cc1 (stereo not given) |  | 12.6 µM (active)
5 | C/C(=N/NC(=O)c1ccn(C)n1)c1ccncc1 | 5.86% [at 57.5 µM] | 
6 | Cc1ccc(S(=O)(=O)N2CCN(C(=O)COC(=O)c3c(C)noc3C)CC2)c(C)c1 | -0.545% [at 57.5 µM] | 
7 | CCN(CC)S(=O)(=O)c1ccc(OC(C)C)c(N)c1 | 2.99% | 
8 | O=C(Nc1ccccc1Cl)/C(Cl)=C(\Cl)S(=O)c1ccccc1 (stereo not given) |  | 31.6 µM (active)
9 | CCOC(=O)CN(C(=O)COc1nc(-c2ccccc2)cc(C)c1C#N)c1ccc(F)cc1 | 3.15% [at 57.5 µM] | 
10 | N#C/C(=C\c1ccccc1C(F)(F)F)C(=O)Nc1ccccc1F | -4.8% | 
11 | Cc1ccc(CN(Cc2cccnc2)C(=S)Nc2cc(Cl)ccc2C)cc1 | 4.9% | 
12 | O=C(NCCc1csc(-c2ccccc2)n1)c1ccccc1F | 5.73% [at 57.5 µM] | 
13 | Cc1nn(-c2ccccc2)c(C)c1/C=C/C(=O)OC(C)C(N)=O (stereo not given) | -1.64% | 
14 | Nc1nnc(SCn2nnc3ccccc3c2=O)s1 | -7.57% | 
15 | CCn1c(SCc2cc(=O)n3ccsc3n2)nc2ccccc21 | 1.03% | 
16 | CN(C)c1ccc(Nc2c3c4c(cccc4n(C)c2=O)C(=O)c2ccccc2-3)cc1 |  | 3.16 µM (active)
17 | O=C(CN1CCCC1)N1CCN(c2ccccc2)CC1 | 5.85% | 
18 | CC(=O)Nc1ccc(S(=O)(=O)Nc2nc(-c3ccc(C(C)(C)C)cc3)cs2)cc1 | -2.35% | 
19 | Cc1cc(C)nc(NC(=O)/C=C/c2ccc(Cl)cc2)n1 | -5.42% [at 57.5 µM] | 
20 | COc1cc2nc(Cl)nc(NCCO)c2cc1OC | 1.73% [at 57.5 µM] | 
21 | CC(=O)Nc1cccc(-c2nc3ccccc3s2)c1C | -1.53% | 
22 | COc1ccc(CCNC(=O)C(=O)NCC2CCNCC2)cc1OC | -2.48% [at 57.5 µM] | 
23 | COc1ccc(CN(C)C(=S)Nc2ccc(Cl)cc2Cl)cc1 | -4.17% | 
24 | CN1CCN(/N=C2/C(=O)Nc3ccc([N+](=O)[O-])cc32)CC1 | -4.33% | 
25 | NC(=O)COc1ccc(NC(=O)c2ccccc2-c2ccccc2)cc1 | -15.3% | 
26 | Cc1ccc(S(=O)(=O)N(C)C)cc1NC(=O)c1n[nH]c(=O)c2ccccc12 | -4.99% [at 57.5 µM] | 
27 | CC(CO)NCC12CC3CC(CC(C3)C1)C2 (stereo not given) | -23.6% | 
28 | O=C(CN1CCN(c2ccc(Cl)cc2)CC1)NCc1cccs1 | -13.5% | 

Row | Compound | activity change, negative = inhibition | Potency
29 | O=C(NNC(=O)c1ccccc1[N+](=O)[O-])Nc1ccccc1C(F)(F)F | -11% | 
30 | O=C(Nc1ccc2oc(-c3ccccc3F)nc2c1)c1ccco1 | 0.33% | 
31 | CCN(CC)CCCNC(=O)Cn1cnc2sc(C)c(S(=O)(=O)N3CCN(c4ncccn4)CC3)c2c1=O | -2.86% | 
32 | COC(=O)/C=C(\Oc1ccccc1)C1(O)CCCCC1 | 9.88% [at 57.5 µM] | 
33 | CC(C)NC(=O)NC(=O)CSc1nnc(-c2ccccc2F)n1N | 3.58% | 
34 | CN(C)S(=O)(=O)c1ccc(C(=O)NCC(C)(C)N2CCOCC2)cc1 | -14.2% [at 57.5 µM] | 
35 | COC(OC)c1ccnc(SCc2ccccc2Cl)n1 | -7.52% [at 57.5 µM] | 
36 | CC(C)=NN1C(=O)c2ccccc2NC1(C)C | -17.9% [at 57.5 µM] | 
37 | O=C(CSc1nnnn1-c1ccc(O)cc1)c1ccc(F)cc1 | -7.72% [at 57.5 µM] | 
38 | O=C(CNC(=O)COc1ccccc1)NCCc1ccccn1 | -0.794% | 
39 | Oc1ccc2ccccc2c1N=Nc1nccs1 |  | 12.6 µM (active)
40 | O=C(NNC(=O)c1ccc(Cl)cc1Cl)c1cccs1 | 4.42% | 
41 | CCOc1ccccc1N1CN(Cc2ccccc2)CNC1=S | 1.39% [at 57.5 µM] | 
42 | O=C(NCc1csc(-c2cccs2)n1)C1CC1 | 3.28% [at 57.5 µM] | 
43 | Cc1ccc(S(=O)(=O)N2CCN(C(=O)c3cccs3)CC2)cc1 | -8.75% | 
44 | COC(=O)c1ccc(NC(=S)NN2CCOCC2)cc1 | -0.482% | 
45 | CCCC(=O)Nc1nnc(-c2ccccc2)o1 | -5.39% [at 57.5 µM] | 
46 | CCOC(=O)c1c(C)[nH]c2c1-c1ccccc1C(=O)C2=O | -6.6% | 
47 | Cc1nc2cc(NC(=O)Nc3cccc(F)c3)ccc2n1C | -11.2% [at 57.5 µM] | 
48 | CCS(=O)(=O)c1ccc(O)c(NC(=O)COc2ccc(Cl)cc2)c1 | -0.946% | 
49 | COc1ccc(/C=C/c2nnc(NC(=O)C(C)C)s2)cc1 | 1.71% [at 57.5 µM] | 
50 | COc1ccc(N2CCN(C(=O)/C(C#N)=C/c3ccccc3)CC2)cc1 | 8.33% | 
51 | CC(=O)Oc1c2c(c3c(c1CC=C(C)C)O[C@@]14C(=CC5CC1C(C)(C)OC4(C/C=C(\C)C(=O)O)C5=O)C3=O)OC(C)(CCC=C(C)C)C=C2 (stereo not given in full) |  | 25.1 µM (active)
52 | COCCCNC(NC(=O)c1ccc(OC)cc1)C(Cl)(Cl)Cl (stereo not given) | 7.85% | 
53 | O=C(O)/C=C/c1ccc2c(c1)OCCO2 | -8.38% [at 57.5 µM] | 
54 | COc1ccc(/C=C/C(=O)Nc2ccc(C)cc2)cc1S(=O)(=O)N1CCOCC1 | -5.96% [at 57.5 µM] | 
55 | O=[N+]([O-])c1ccc2c(c1)C(N1CCOCC1)/C(=C/C1(O)CCCCC1)O2 (stereo not given) | -3.12% | 
